Several values for one entry are separate records, joined by “and”; a condition that tells them apart may be missing. Identical values can stand only once. Inconclusive results are not listed. Values without a mark were called inactive. Activity calls are given as the source filed them. Calls come from the whole dose curve; as a rule, active = well fitted cell-killing curve with a large enough effect in the repeat runs; inconclusive = weak or mixed curves, or effect the other way; inactive = flat fitted curve, though single readings scatter.
% is set by controls: 0 for no effect and ±100 for the full control effect; potency is the fitted concentration of half-maximal effect.

This experiment in a line: qHTS RealTime-Glo MT Cell Viability Assay in HEK293 cells - 40 hour (AID 1224874). Note: nearly all actives have a fitted effect of over 50% in size. The settings on record: RealTime-Glo luminescence; max response: active compounds read low. The method, boiled down: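 Cells were seeded together with NanoLuc luciferase and a prosubstrate that viable cells reduce to a luciferase substrate. After a 5 h incubation at 37 C/5% CO2, compounds were added and luminescence was measured repeatedly during 40 h of treatment.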
Consider `C/C=C/C(=O)O`, for which the max response is 2.91% and 4.68%.

Take `Cn1cnc([N+](=O)[O-])c1Sc1ncnc2nc[nH]c12`: the Potency was 20.5 µM (active) and 21.3 µM (active). Consider `Cc1cccc(N(C)C(=S)Oc2ccc3ccccc3c2)c1`, for which the max response is -21.9% and -0.992%. Same read-out and setting: in the case of `O=C=Nc1ccc(Cc2ccc(N=C=O)cc2)cc1` it was -12.4% and 1.24%. The same measure, in the same setting: in the case of `O=CCc1ccccc1` it was 1.86% and -0.86%. `CC(C(=O)O)c1cccc(C(=O)c2ccccc2)c1` (stereo not given): the max response is 9.55% and 2.14%. Turning to `CC(=O)C1(C)CC2=C(CCCC2(C)C)CC1C` (stereo not given), the max response was -4.9% and 2.42%. With `c1cc(N(CC2CO2)CC2CO2)ccc1OCC1CO1` (stereo not given), the Potency is 19.5 µM (active) and 15.5 µM (active). Take `Nc1ccccc1N`: the max response is -5.16%. Regarding `CCOCCOCCO`, the max response is 10.2% and 7.38%. Still for that read-out and setting: in the case of `CN(C)C(=N)N=C(N)N` it was 2.54% and 1.8%; in that of `COC(C)COC(C)COC(C)CO` (stereo not given), 0.372% and 18.3%; in that of `O=C(O)c1ccccc1Nc1cccc(C(F)(F)F)c1`, -19.7% and -3.43%. Same read-out and setting: in the case of `Cc1ccc2c(n1)Oc1ccc(C(C)C(=O)OCC(=O)N(C)C)cc1C2` (stereo not given) it was -20.9% and -25.9%. For the molecule `O=C(Nc1ccc(Cl)cc1)Nc1ccc(Cl)c(Cl)c1`, the Potency was 4.34 µM (active) and 3.89 µM (active) and 3.01 µM (active).

The values above are taken from PubChem BioAssay (Tox21).
